# In PubChem BioAssay (Tox21):
# A number with no mark means an inactive call. Inconclusive results are not listed. A call without a number means that no potency is given here. Activity calls are given as the source filed them. Calls follow the shape of the full dose curve.
# Assays:
# [1] = molecular target: Acetylcholinesterase (Homo sapiens) (UniProt P22303); assay: Acetylcholinesterase (AChE) small molecule antagonists: colormetric cell-based qHTS assay (AID 1347395); also: nearly all actives have a fitted effect of over 30% in size; also: potency is read from the fitted curve at half-maximal effect
# Acetylcholinesterase (Homo sapiens), sequence (P22303 whole entry, looked up): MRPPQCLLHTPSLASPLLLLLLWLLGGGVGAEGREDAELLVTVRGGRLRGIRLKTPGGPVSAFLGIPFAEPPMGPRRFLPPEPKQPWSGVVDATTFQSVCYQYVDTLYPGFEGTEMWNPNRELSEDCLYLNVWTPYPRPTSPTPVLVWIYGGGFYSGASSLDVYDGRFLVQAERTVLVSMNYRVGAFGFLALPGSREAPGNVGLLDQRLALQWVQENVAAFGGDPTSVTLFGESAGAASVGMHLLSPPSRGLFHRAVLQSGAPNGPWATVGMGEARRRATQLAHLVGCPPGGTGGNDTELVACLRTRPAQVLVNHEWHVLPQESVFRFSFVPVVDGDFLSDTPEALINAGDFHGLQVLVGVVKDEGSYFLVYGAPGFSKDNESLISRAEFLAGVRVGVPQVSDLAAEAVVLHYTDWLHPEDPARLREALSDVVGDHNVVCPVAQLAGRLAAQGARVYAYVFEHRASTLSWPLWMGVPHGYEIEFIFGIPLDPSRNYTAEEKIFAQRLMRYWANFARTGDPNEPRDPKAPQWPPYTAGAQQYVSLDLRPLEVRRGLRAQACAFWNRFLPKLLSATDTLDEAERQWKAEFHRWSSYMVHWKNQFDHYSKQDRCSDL
# In short: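 SH-SY5Y cells, plated overnight at 37 C, were exposed to compounds for 30 min at 37 C and 5% CO2. Acetylthiocholine plus DTNB was then added, and thiocholine from endogenous AChE was quantified colorimetrically after 90 min at 37 C.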
# [2] = molecular target: Acetylcholinesterase (Homo sapiens) (UniProt P22303); assay: Acetylcholinesterase (AChE) small molecule antagonists: fluorescence cell-based qHTS assay (AID 1347398); details: Potency: AChE activity; outcome: AChE activity; also: nearly all actives have a fitted effect of over 50% in size; also: potency is read from the fitted curve at half-maximal effect
# In short: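 Human SH-SY5Y cells were plated overnight at 37 C, exposed to compound for 30 min at 37 C, 5% CO2, then given acetylthiocholine plus Thiolite Green for 40 min at room temperature; thiocholine fluorescence (Ex/Em 490/520 nm) reports endogenous AChE activity.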
# [3] = molecular target: Acetylcholinesterase (Homo sapiens) (UniProt P22303); assay: Acetylcholinesterase (AChE) small molecule antagonists: enzyme-based qHTS assay with human liver microsomes (AID 1347399); details: Potency: qHTS inhibition; outcome: qHTS inhibition; also: nearly all actives have a fitted effect of over 60% in size
# In short: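 Recombinant human AChE (50 mU/mL in the enzyme mix) and human liver microsomes (0.25 mg/mL final) were preincubated with compound and NADPH (0.25 mg/mL final) for 30 min at 37 C. Acetylthiocholine/DTNB was then added; thiocholine was read colorimetrically after 10 min at room temperature.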
smiles,measurement,setting,value
CCCN1C[C@H](CSC)C[C@@H]2c3cccc4[nH]cc(c34)C[C@H]21,Potency,[1],5.5 µM (active)
same,Potency,[2],12.3 µM (active)
same,outcome,[3],inactive
CCCCCCCC/C=C\CCCCCCCC(=O)N(C)CC(=O)O,Potency,[1],inactive
same,Potency,[2],inactive
same,Potency,[3],inactive
CCOC(=O)c1ccccc1C(=C1C=C(Br)C(=O)C(Br)=C1)c1cc(Br)c(O)c(Br)c1,Potency,[1],inactive
same,Potency,[2],inactive
same,Potency,[3],inactive
CC(=O)c1cnccn1,Potency,[1],inactive
same,Potency,[2],inactive
same,Potency,[3],inactive
CCCCCCCCCCCCOCCOS(=O)(=O)O,Potency,[1],inactive
same,Potency,[2],inactive
same,Potency,[3],inactive
CCCN(CCc1cccs1)[C@H]1CCc2c(O)cccc2C1,Potency,[1],13.8 µM (active)
same,Potency,[2],11 µM (active)
same,Potency,[3],inactive
COc1cc2nc(N3CCN(C(=O)C4CCCO4)CC3)nc(N)c2cc1OC (stereo not drawn),Potency,[1],27.5 µM (active)
same,Potency,[2],12.3 µM (active)
same,Potency,[3],inactive
CN1CCN(c2ccccc2/C=C2\SCCN(c3ccc(Cl)c(Cl)c3)C2=O)CC1,Potency,[1],inactive
same,Potency,[2],39.9 µM (active)
same,Potency,[3],inactive
C=CC[N+]1([C@H]2C[C@H]3[C@@H]4CC[C@H]5C[C@H](OC(C)=O)[C@@H](N6CCCCC6)C[C@]5(C)[C@H]4CC[C@]3(C)[C@H]2OC(=O)CC)CCCCC1,Potency,[1],27.5 µM (active)
same,Potency,[2],13.8 µM (active)
same,Potency,[3],inactive
N=C1C=CC(=C(c2ccc(N)cc2)c2ccc(N)cc2)C=C1,Potency,[1],inactive
same,Potency,[2],39.9 µM (active)
same,Potency,[3],inactive
CO[C@@H]1COCC[C@@H]1N[C@@H]1CC[C@@](C(=O)N2CCc3ncc(C(F)(F)F)cc3C2)(C(C)C)C1,Potency,[1],inactive
same,Potency,[2],inactive
same,Potency,[3],inactive
CC(=O)CCC1=C(C)CCCC1(C)C,Potency,[1],inactive
same,Potency,[2],inactive
same,Potency,[3],inactive
CCCCCCCCCCCCCCOS(=O)(=O)O,Potency,[1],inactive
same,Potency,[2],inactive
same,Potency,[3],inactive
N=C(N)c1ccc2cc(OC(=O)c3ccc(N=C(N)N)cc3)ccc2c1,Potency,[1],27.5 µM (active)
same,outcome,[3],inactive
C[C@@H](O)[C@H]1C(=O)N2C(C(=O)O)=C(S[C@@H]3CN[C@H](CNS(N)(=O)=O)C3)[C@H](C)[C@H]12,Potency,[1],inactive
same,Potency,[3],inactive
CCOC(=O)c1ccc(NC(=O)CN2CCCCC2)cc1,Potency,[1],30.9 µM (active)
same,Potency,[3],inactive
CCN(Cc1cccc(S(=O)(=O)O)c1)c1ccc(C(=C2C=CC(=[N+](CC)Cc3cccc(S(=O)(=O)[O-])c3)C=C2)c2ccccc2)cc1,Potency,[1],inactive
same,Potency,[3],inactive
CC(=O)c1ccccc1N,Potency,[1],inactive
same,Potency,[2],inactive
same,Potency,[3],inactive
CCCCCCCCCCCCCCCCCCOS(=O)(=O)O,Potency,[1],inactive
same,Potency,[2],inactive
same,Potency,[3],inactive
CN(C)CCCNCCCN,Potency,[1],35.4 µM (active)
same,Potency,[2],35.4 µM (active)
same,Potency,[3],inactive
CCCC(=O)OC[C@@H](OC(=O)CCC)[C@@H](OC(=O)CCC)[C@H](Cn1c2nc(=O)[nH]c(=O)c-2nc2cc(C)c(C)cc21)OC(=O)CCC,Potency,[1],inactive
same,Potency,[3],inactive
CCCCCCCCCCCCN(CCO)CCO,Potency,[1],inactive
same,Potency,[3],inactive
CCCCCCCCc1ccc(Nc2ccc(CCCCCCCC)cc2)cc1,Potency,[1],inactive
same,Potency,[3],inactive
Cc1c(C)n(Cc2ccccc2)c2ccc(C(=O)OCCN(C)C)cc12,Potency,[1],inactive
same,Potency,[2],13.8 µM (active)
same,Potency,[3],inactive
O=C(CCN1CCN2CCCC2C1)N1c2ccccc2Sc2ccc(Cl)cc21 (stereo not drawn),"activity, negative = inhibition",[1],0% [at 23.6 µM]
same,"activity change, negative = inhibition",[3],1.34% [at 23.6 µM]
COc1cc(N)c(Cl)cc1C(=O)NC1CCN(Cc2ccccc2)CC1,Potency,[1],17.4 µM (active)
same,Potency,[3],inactive
Cc1ccc2c(c1)OCC(=O)CO2,Potency,[1],35.6 µM (active)
same,Potency,[3],inactive
C[N+](C)(CCOc1ccccc1)Cc1cccs1,Potency,[1],inactive
same,Potency,[2],inactive
same,Potency,[3],inactive
OCc1cc(C(O)CNCCCCCCOCCCCc2ccccc2)ccc1O (stereo not drawn),Potency,[1],inactive
same,Potency,[3],inactive
O=C(CS(=O)Cc1ccco1)NC/C=C\COc1cc(CN2CCCCC2)ccn1 (stereo not drawn),Potency,[1],38.9 µM (active)
same,Potency,[3],inactive
CCCCCCCC/C=C/CCCCCCCC1=NCCN1CCO,Potency,[1],inactive
same,Potency,[3],inactive
CCOc1nc2cccc(C(=O)OC(C)OC(=O)OC3CCCCC3)c2n1Cc1ccc(-c2ccccc2-c2nn[nH]n2)cc1 (stereo not drawn),Potency,[1],inactive
same,Potency,[2],inactive
same,Potency,[3],inactive
COc1cc(C(=O)NC2CCN(C)CC2)ccc1Nc1ncc2c(n1)N(C1CCCC1)CC(F)(F)C(=O)N2C,Potency,[1],32.6 µM (active)
same,Potency,[3],inactive
CC(Cc1ccc(O)c(O)c1)C(C)Cc1ccc(O)c(O)c1 (stereo not drawn),Potency,[1],inactive
same,Potency,[3],inactive
CC(C)(O)c1ccc(CNC(=O)c2cccnc2Oc2ccc(F)cc2)cc1,Potency,[1],inactive
same,Potency,[2],inactive
same,Potency,[3],inactive
CCOC(=O)c1ccc(C#Cc2ccc3c(c2)C(C)(C)CCS3)nc1,Potency,[1],inactive
same,Potency,[3],inactive
C=COCCCC,Potency,[1],inactive
same,Potency,[2],inactive
same,Potency,[3],inactive
NC(=O)C1(N2CCCCC2)CCN(CCCN2c3ccccc3CCc3ccc(Cl)cc32)CC1,Potency,[1],inactive
same,Potency,[2],inactive
same,Potency,[3],inactive
O=C1CC[C@@H](C(=O)O)N1,Potency,[1],inactive
same,Potency,[2],inactive
same,Potency,[3],inactive
CN1CCCC(n2nc(Cc3ccc(Cl)cc3)c3ccccc3c2=O)CC1 (stereo not drawn),Potency,[1],17.4 µM (active)
same,Potency,[2],13.8 µM (active)
same,Potency,[3],inactive
CCCC(=O)OC/C=C(\C)CCC=C(C)C,Potency,[1],inactive
same,Potency,[2],inactive
same,Potency,[3],inactive
CN(CC1(C)CCCO1)S(=O)(=O)c1ccc(Cl)c(S(N)(=O)=O)c1 (stereo not drawn),Potency,[1],inactive
same,Potency,[2],inactive
same,Potency,[3],inactive
CCCCCCCCN(C)CCCCCCCC,Potency,[1],inactive
same,Potency,[2],inactive
same,Potency,[3],inactive
